An excerpt weighted towards active compounds, which were near 1.3% of everything screened.
TrxR1 substrate = qHTS Assay for Substrates of Mammalian Selenoprotein Thioredoxin Reductase 1 (TrxR1): qHTS; Thioredoxin reductase 1, cytoplasmic (Rattus norvegicus), O89049; purified TrxR1 substrate turnover, NADPH consumption readout; Potency, µM (top dose mostly 114 µM); actives 0.01% (n = 390,000); also: nearly all actives have a fitted effect of over 50% in size
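Rat TrxR1, dispensed at 90 nM, was prereduced with 400 uM NADPH (final) for 5 min at ~22 deg C, then incubated with compound 15 min before 400 uM selenite. A first-read NADPH fluorescence drop versus no-compound background flagged substrates.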
PKM2 act = qHTS Assay for Activators of Human Muscle isoform 2 Pyruvate Kinase | Pyruvate kinase PKM (Homo sapiens), P14618 | purified PKM2, Kinase-Glo ATP luminescence, activation; response scale: 0% is enzyme alone, no compound | Potency, µM (doses to about 57.5 µM), most hits filed as activators | actives 0.34% (n = 260,000); also: nearly all actives have a fitted effect of over 55% in size
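Purified hPK-M2 (>95% pure) converted ADP (0.1 mM final) to ATP with 0.5 mM PEP in 50 mM imidazole pH7.2, KCl, MgCl2, Tween 20, BSA; 1 h at room temperature. ATP detected by Kinase-Glo luminescence.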
mIDH1 inhibitor = qHTS for Inhibitors of mutant isocitrate dehydrogenase 1 (IDH1): qHTS; Isocitrate dehydrogenase [NADP] cytoplasmic (Homo sapiens), O75874; IDH1-R132H enzyme, NADPH consumption, diaphorase/resazurin fluorescence; Potency, µM (top dose mostly 76.6 µM), usual class: inhibitors; actives 0.093% (n = 390,000); AID 602179, 2012; also: nearly all actives have a fitted effect of over 65% in size
Target sequence (O75874 whole entry R132H, stated change not applied): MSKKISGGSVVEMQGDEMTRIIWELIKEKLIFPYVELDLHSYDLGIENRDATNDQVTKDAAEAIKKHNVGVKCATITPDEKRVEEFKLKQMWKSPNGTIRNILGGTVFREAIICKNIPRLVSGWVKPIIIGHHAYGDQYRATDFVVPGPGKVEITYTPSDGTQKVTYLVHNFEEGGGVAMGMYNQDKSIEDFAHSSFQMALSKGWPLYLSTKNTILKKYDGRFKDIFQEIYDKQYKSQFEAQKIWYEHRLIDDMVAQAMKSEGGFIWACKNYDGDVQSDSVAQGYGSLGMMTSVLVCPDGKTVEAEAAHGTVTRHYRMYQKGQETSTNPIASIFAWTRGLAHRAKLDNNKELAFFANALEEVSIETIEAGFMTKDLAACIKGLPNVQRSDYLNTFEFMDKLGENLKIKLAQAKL
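IDH1-R132H (0.5 ug/mL) preincubated 30 min with compound, then NADPH (0.016 mM) and alpha-KG (2 mM) added; 80 min at RT, pH 7.5. Remaining NADPH coupled via diaphorase/resazurin to fluorescence (540/590 nm); concentration-response curves normalized to no-enzyme control.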
rTrxR1 inhibitor = qHTS Assay for Inhibitors of Mammalian Selenoprotein Thioredoxin Reductase 1 (TrxR1): qHTS. Thioredoxin reductase 1, cytoplasmic (Rattus norvegicus), O89049. recombinant rTrxR1, NADPH fluorescence consumption, selenite substrate. Potency, µM (titrated, usually from 114 µM), hits mostly inhibitors. actives 1% (n = 390,000); also: nearly all actives have a fitted effect of over 65% in size
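Rat TrxR1 (90 nM in the dispensed reagent) was pre-reduced with 400 uM NADPH for 5 min at room temperature, then incubated with compound for 15 min. After 400 uM selenite was added, NADPH fluorescence (Ex 340/Em 450 nm) was followed for 8 min.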
GALK inhibitor = qHTS Assay for Inhibitors of Human Galactokinase (GALK); P51570; Purified GALK, Kinase-Glo residual ATP luminescence; Potency, µM (series often up to 57.5 µM), actives largely listed as inhibitors; actives 0.007% (n = 270,000)
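GALK at 5 nM final was combined with compound, 35 uM ATP and 100 uM galactose in HEPES pH8.0 with MgCl2 and DTT. The reaction ran one hour at room temperature before luminescent ATP detection.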
Anesthetic bind = qHTS Assay for Identification of Novel General Anesthetics | Ferritin light chain (Equus caballus), P02791 | apoferritin/1-aminoanthracene competitive binding, fluorescence | Potency, µM (top dose mostly 77.5 µM), hits mostly inhibitors | actives 0.074% (n = 350,000) | AID 485281, 2010; also: nearly all actives have a fitted effect of over 20% in size
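Probe: 1-aminoanthracene (50% saturated, PBS). Protein: horse-spleen apoferritin, 10 uM. Incubation: 10 min, room temperature. Detection: 380 nm excitation, 535 nm emission. Analysis: normalized response, four-parameter Hill.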
Resorufin autofl = qHTS for Inhibitors of mutant isocitrate dehydrogenase 1 (IDH1): Cherrypicks Autofluorescence Interference. shares compounds with mIDH1 inhibitor. Resorufin detection reagent fluorescence interference, cell-free. inhibition of signal, % at 51.2 µM. 750 tested, under 10 active
IDH1 WT = qHTS for Inhibitors of mutant isocitrate dehydrogenase 1 (IDH1): Cherrypicks in WT IDH1; shares compounds with mIDH1 inhibitor; WT IDH1 enzyme, NADPH diaphorase/resazurin fluorescence; Potency, µM (highest dose often 115 µM), actives largely listed as inhibitors; actives 9% (n = 750); also: nearly all actives have a fitted effect of over 55% in size
Target sequence (O75874 whole entry, looked up): as the sequence (O75874 whole entry R132H, stated change not applied) above, with H132R counted along it
IDH1 R132H conf = qHTS for Inhibitors of mutant isocitrate dehydrogenase 1 (IDH1): Confirmation of Cherrypicks. IDH1 R132H enzyme, NADPH diaphorase/resazurin fluorescence. shares compounds with mIDH1 inhibitor. AID 624002, 2012. Potency, µM (highest dose often 76.6 µM), usual class: inhibitors. actives 83% (n = 750); also: nearly all actives have a fitted effect of over 50% in size
A number is an active result; i = inactive; ? = inconclusive; nt = no result given. Calls follow the shape of the dose curve; as a rule, active = well fitted curve in the direction sought with a large enough effect; inconclusive = small, poorly fitted or top-dose-only effect, or another doubt; inactive = no such curve, though single readings can be large; an effect the other way counts as inactive or inconclusive.

SMILES	TrxR1 substrate	PKM2 act	mIDH1 inhibitor	rTrxR1 inhibitor	GALK inhibitor	Anesthetic bind	Resorufin autofl	IDH1 WT	IDH1 R132H conf
COc1ccc2c(C(=O)c3ccc(C)cc3)n(Cc3ccc(C(N)=O)cc3)[n+]([O-])c2c1	i	nt	?	i	nt	nt	i	i	16µM
CCN(C(=O)c1cc2c(C)nc3ccccc3c2o1)c1cc(Cl)ccc1OC	i	i	33µM	i	nt	i	i	i	20µM
CCc1ccc(S(=O)(=O)Nc2cccc(-c3ccc(N4CCC(C)CC4)nn3)c2)s1	i	nt	i	i	nt	i	nt	nt	nt
CC(=O)c1cccc(NCC(=O)c2ccc(C)c([N+](=O)[O-])c2)c1	i	nt	16µM	i	i	i	i	i	40µM
CC(=O)OCC(=O)[C@@]12OC3(CCCC3)O[C@@H]1C[C@H]1[C@@H]3CCC4=CC(=O)C=C[C@]4(C)[C@@]3(F)[C@@H](O)C[C@@]12C	i	i	14µM	i	i	i	i	i	7.1µM
CCN(CC)c1ccc(/C=N/NC(=O)Cc2nnc(NC(=O)Nc3ccccc3)s2)cc1	i	i	4.14µM	i	i	i	i	i	6.31µM
CCc1ccc2c(c1)C(NC(C)=O)C(=O)N2CCN1CCOCC1 (configuration not stated)	i	nt	46µM	i	i	i	i	?	25µM
CN(c1ccccc1)c1ccc(/C=C/[N+](=O)[O-])cc1	i	i	29µM	?	nt	i	i	71µM	22µM
COc1cc(NS(=O)(=O)c2ccc(NC(=S)NC(=O)c3ccco3)cc2)ncn1	i	i	i	i	i	i	nt	nt	nt
Nc1ccc2nc(-c3ccc(Cl)cc3)[nH]c2c1	i	i	i	i	i	i	nt	nt	nt
CCN(CC)S(=O)(=O)c1ccc(NC(=O)NCc2noc3ccc(C)cc23)cc1	i	nt	i	i	nt	i	nt	nt	nt
CCC(O)c1nc2ccccc2n1Cc1cccc(Cl)c1 (configuration not stated)	i	nt	i	i	nt	i	nt	nt	nt
